# Test results from ChEMBL document CHEMBL3988442, “University of Dundee, Small-Polar-MMV Screening Library” (2021).
# Among all 67,000 compounds or so, about 300 (0.45%) showed an effect of 50% or more. What follows is part of a selection rich in strong results, with near analogues and random picks from the rest.
# Molecular target: Polyketide synthase Pks13 (Mycobacterium tuberculosis (strain ATCC 25618 / H37Rv)) (UniProt I6X8D2)
# Assay: Mycobacterium tuberculosis Polyketide synthase 13 Thioesterase (PKS13)
# Type: functional
# Parameters: scale not given: in the data most compounds retested in dose-response had high values
# Settings: 30 µM
# Chain of Polyketide synthase Pks13 (Mycobacterium tuberculosis (strain ATCC 25618 / H37Rv)) (I6X8D2 whole entry): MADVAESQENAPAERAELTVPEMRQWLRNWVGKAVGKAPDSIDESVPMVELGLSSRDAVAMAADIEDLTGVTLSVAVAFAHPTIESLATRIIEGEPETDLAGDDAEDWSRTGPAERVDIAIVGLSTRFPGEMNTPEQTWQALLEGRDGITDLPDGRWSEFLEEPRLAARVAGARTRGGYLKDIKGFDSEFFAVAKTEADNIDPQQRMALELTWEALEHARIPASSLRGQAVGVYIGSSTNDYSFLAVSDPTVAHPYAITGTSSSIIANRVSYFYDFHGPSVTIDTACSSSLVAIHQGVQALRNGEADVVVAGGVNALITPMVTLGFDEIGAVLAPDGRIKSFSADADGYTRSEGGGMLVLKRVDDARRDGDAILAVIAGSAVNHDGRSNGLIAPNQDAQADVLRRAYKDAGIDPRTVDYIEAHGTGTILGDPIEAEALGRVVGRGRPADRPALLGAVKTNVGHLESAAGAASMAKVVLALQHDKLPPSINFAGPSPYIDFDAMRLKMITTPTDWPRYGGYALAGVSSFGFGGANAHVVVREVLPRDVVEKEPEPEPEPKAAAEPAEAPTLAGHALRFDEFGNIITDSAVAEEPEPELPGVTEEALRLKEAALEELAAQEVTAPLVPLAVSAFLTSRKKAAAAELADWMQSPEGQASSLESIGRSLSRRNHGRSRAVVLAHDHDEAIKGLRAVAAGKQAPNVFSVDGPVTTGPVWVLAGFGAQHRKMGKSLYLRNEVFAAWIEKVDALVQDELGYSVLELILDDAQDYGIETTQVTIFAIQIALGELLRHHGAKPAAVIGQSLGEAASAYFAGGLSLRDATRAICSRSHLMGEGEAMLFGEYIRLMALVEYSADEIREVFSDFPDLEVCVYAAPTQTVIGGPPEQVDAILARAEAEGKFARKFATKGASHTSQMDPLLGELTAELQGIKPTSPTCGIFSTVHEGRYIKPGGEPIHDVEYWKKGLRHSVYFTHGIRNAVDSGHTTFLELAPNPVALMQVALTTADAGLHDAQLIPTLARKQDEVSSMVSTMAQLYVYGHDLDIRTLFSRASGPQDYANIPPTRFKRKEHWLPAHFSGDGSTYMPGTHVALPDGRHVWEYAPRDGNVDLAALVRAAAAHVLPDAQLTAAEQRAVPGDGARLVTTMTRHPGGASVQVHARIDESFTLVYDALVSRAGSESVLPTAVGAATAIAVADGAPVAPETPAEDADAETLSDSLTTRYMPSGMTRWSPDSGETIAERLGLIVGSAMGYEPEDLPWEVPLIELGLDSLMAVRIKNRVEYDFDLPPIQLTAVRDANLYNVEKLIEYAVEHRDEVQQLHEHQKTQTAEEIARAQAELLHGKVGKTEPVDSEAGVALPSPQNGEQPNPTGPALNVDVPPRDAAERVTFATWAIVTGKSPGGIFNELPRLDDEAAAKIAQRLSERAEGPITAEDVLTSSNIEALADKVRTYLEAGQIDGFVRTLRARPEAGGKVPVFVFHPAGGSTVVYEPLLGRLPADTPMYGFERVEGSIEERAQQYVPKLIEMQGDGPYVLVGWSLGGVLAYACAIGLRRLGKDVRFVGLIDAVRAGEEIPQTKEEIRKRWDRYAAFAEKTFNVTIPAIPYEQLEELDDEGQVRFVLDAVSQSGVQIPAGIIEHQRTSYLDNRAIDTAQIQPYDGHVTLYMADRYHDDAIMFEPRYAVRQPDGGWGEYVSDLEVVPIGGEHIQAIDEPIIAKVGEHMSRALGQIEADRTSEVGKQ
row,Compound,Percent Effect [%]
1,O=C1CCCN1Cc1ncn2c1CN(C(=O)NC1CCCC1)CCC2,60.1
2,CC(C)C(=O)N1CCN(C(=O)c2cscn2)[C@H]2CS(=O)(=O)C[C@H]21,-12.2
3,CN(C)c1ncc2c(n1)C1(CCN(Cc3cccnc3)C1)COC2 (stereo not given),-30.2
4,Cc1cc(NC(=O)CN2CCC(N3CCNC3=O)CC2)on1,-25.3
5,COc1ncccc1NC(=O)NC(C)c1nncn1C (stereo not given),-5.35
6,Cc1nnc([C@H]2C[C@H]3OCC[C@H]3N(S(=O)(=O)N(C)C)C2)o1,-28.4
7,COCCNc1nc2c(c(NCC3CCOC3)n1)CCNCC2 (stereo not given),89.6
8,CNC[C@H]1CC[C@H](c2cc(CN(C)C(=O)c3cnccn3)n(C)n2)CC1,-6.04
9,CCCc1ccc(C(=O)N2CCc3c(nc(C)nc3N(C)C)C2)cc1,6.78
10,CCCn1c(N2CCCC(C)C2)nc2c(C)nn(C)c2c1=O (stereo not given),3.25
11,Cc1noc(C)c1CN1C[C@@H]2CCCO[C@@H]2[C@H](NS(C)(=O)=O)C1,-27.6
12,NS(=O)(=O)Cc1ccc(CNc2cncc(-n3cccn3)n2)cc1,133
13,O=C(c1cnc2c(cnn2C2CCCC2)c1)N1CCN(CCO)CC1,90.8
14,Cc1nc2c(Nc3ccc(C#N)cc3)nc(N)nc2n1C,18.1
15,NC(=O)CCSc1n[nH]c(-c2ccc3c(c2)CCC3)n1,-2.85
16,Cc1cc(CNC(=O)c2cnoc2C)c(C)o1,10.7
17,COC(=O)c1sc2cccc(F)c2c1CNC(=O)C1CCCO1 (stereo not given),1.86
18,COCCN1C[C@H]2[C@@H](C1)N(C(=O)CCc1ccccc1)CC[C@H]2OC,-5.76
19,COCC(=O)N1CC[C@H]2C[C@H](c3nnc(C4CC4)o3)O[C@@H]2C1,-6.34
20,Cc1cccc(N2CC[C@@H]3CN(C(=O)c4ccco4)CCO[C@@H]3C2)n1,-34.3
21,CCCN1CCN(Cc2cccc(OC(C)C)c2)[C@H]2CS(=O)(=O)C[C@H]21,-8.54
22,Cc1cc(C)n(-c2cncc(NCCNC(=O)C3CCCC3)n2)n1,40.3
23,O=C(O)C1c2nc[nH]c2CCN1Cc1ccccc1-c1ccccc1 (stereo not given),62.3
24,CCn1c(SCC(=O)N2CCCC2)nc2cc(C)[nH]c2c1=O,54.6

row,Compound,Percent Effect [%]
1,CC(C)N1CCCC(c2cc(C(F)(F)F)nc3nccn23)C1 (stereo not given),24.5
2,CC(Nc1cnn(C)c(=O)c1Cl)c1ccc(F)c(F)c1 (stereo not given),78.5
3,Cc1ccc(C(=O)N2CCN(c3ncnc4nc(N)ccc34)CC2)cc1,-11.7
4,CC(C)C(=O)N1CCC(n2nc(-c3ccco3)ccc2=O)CC1,0.602
5,Cn1cc(CN2CC[C@@H]3[C@@H]2CCN3C(=O)Cc2cccc(F)c2)cn1,-2.13
6,CC(C)CN1C[C@H]2C[C@H](C(=O)NC3CCC3)[C@@H](C1)O2,8.3
7,CSc1nccc(N2CCC3(CCCN(CC4CC4)C3)C2)n1 (stereo not given),-0.995
8,Cc1ccc(C(=O)N2C[C@H](OCc3cccnc3)[C@H]3COC[C@H]32)cn1,-11.8
9,O=C(C1CC1)N1C[C@H]2CCCN(S(=O)(=O)c3cccc(F)c3)[C@H]2C1,-2.59
10,COCC(=O)N1CCc2ccccc2C12CCNCC2,-33
11,Cc1cnc(N2CCN(C)CC2)nc1-c1ccnn1C,4.24
12,CN(C)C(=O)N1CC[C@]2(O)CCN(C(=O)c3ccc(C#N)nc3)C[C@@H]2C1,-13.4
13,CNC(=O)c1cc2c(nc1NCC(C)C)CCN(CC1CC1)CC2,51.6
14,Cc1ncc2c(n1)CN(CCCc1nc3ccccc3o1)CC2,94.6
15,N#Cc1c(N2CCCN(C3CCOCC3)CC2)nc2ccccn12,95.8
16,Cc1noc(C)c1CN1C[C@@H]2CCCO[C@@H]2[C@H](Nc2ccccn2)C1,-22.7
17,O=C(C[C@@H]1COC[C@H]2CN(C(=O)c3cccnc3)C[C@@H]12)N1CCOCC1,-5.25
18,COc1ccc(-c2cc(C3CC3)c(C#N)c(N)n2)cc1F,-126
19,Cc1ccc(CN2CC[C@@]3(O)CCN(S(=O)(=O)N(C)C)C[C@H]3C2)cc1C,-28.6
20,Cc1ccccc1CN1CC[C@H]2C[C@H](C(=O)N(C)C)O[C@H]2C1,-13.3
21,O=S(=O)(c1ccc(N2CCCCC2)c2nonc12)N1CCCCC1,29.3
22,c1ccc(CCCN2CC[C@H](c3nnc(-c4ccccc4)o3)C2)cc1,96.4
23,CCC(=O)NCC(CC)Oc1cccc(F)c1 (stereo not given),-2.34
24,O=C(c1cnccn1)N1CCN2C[C@H](Oc3cccnc3)C[C@H]2C1,-12.6

row,Compound,Percent Effect [%]
1,Cn1ccc(C(=O)NCc2ccc(CN3CCCC3)cc2)cc1=O,-2.41
2,CN(C)c1ncc2c(n1)C1(CCN(Cc3ccccc3)C1)COC2 (stereo not given),-6.74
3,CC(=O)N1[C@H](CN(C)C)C[C@@H]2CN(C(=O)c3cccc(F)c3)CC[C@@H]21,-7.05
4,CC(C)CNC(=O)N1CC[C@@H]2CN(Cc3cccnc3)S(=O)(=O)[C@@H]2CC1,-16.3
5,C1CC(N2C[C@@H]3COC[C@]3(COCC3CCOCC3)C2)C1,-9.77
6,Nc1cc(C(=O)NCC2CCN(Cc3cccc(O)c3)C2)ccn1 (stereo not given),-14.3
7,Cc1csc(CNc2cnc3c(c2)c(C)nn3C)n1,54.4
8,Cn1ncc2c1CN(Cc1cccnc1)CC2COCC1CC1 (stereo not given),60.5
9,Cc1cc(C(=O)N2C[C@H]3CC[C@@H]2CN(C(=O)c2ccncc2)C3)cs1,-6.64
10,COCCN1CC[C@H]2CN(c3cc(OC)ncn3)C[C@@H]2C1=O,25.2
11,COCCNC(=O)C[C@@H]1COC[C@H]2CN(Cc3cccnc3)C[C@@H]12,7.6
12,CN(C)C(=O)N1CCN(CCCc2ccccc2)[C@H]2CS(=O)(=O)C[C@H]21,-15
13,CN1CC[C@H]2CN(C(=O)c3csc(Cc4ccccc4)n3)C[C@H]21,-37.9
14,Cc1nc(CO[C@H]2CN(C(=O)c3ccc[nH]3)[C@@H]3COC[C@H]23)cs1,-11.9
15,Cn1cc(-c2cc(C(F)F)n3nc(CCC(=O)O)nc3n2)cn1,51.2
16,CCN(Cc1nc2c(cnn2C)c(=O)[nH]1)c1ccccc1,66.8
17,O=C(c1ccnnc1)N1C[C@H]2CCC[C@@H](OCc3cccnc3)[C@@H]2C1,8.09
18,CCN1CCc2cc(C(=O)N(C)C)c(NCC3CC3)nc2CC1,-12.5
19,COc1cc2nc(NCc3scnc3C)nc(N)c2cc1OC,12.1
20,CN(C)C(=O)c1nnc2ccc(N3CCOCC3)cc2n1,11.7
21,CC(C)c1cc(C(=O)N2CCN(CC3CC3)[C@@H]3CS(=O)(=O)C[C@@H]32)on1,-6.23
22,CCC1(CC)Cc2ccccc2-c2nc(NCCO)[nH]c(=O)c21,-180
